Measured values reported in PubChem BioAssay.
Values without a mark were called inactive. No rule for the calls is given here.

System: Aerobactin synthetase IucA (Klebsiella pneumoniae hvKP1)
Experiment: IucA enzyme inhibition, primary screen, biochemical, Spectrum library (AID 1346200);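 also: 100% = wells without compound and 0% = wells lacking enzyme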
Settings: malachite green pyrophosphate, A620, at 8 µM, active compounds read low

| SMILES | activity remaining [%] |
| --- | --- |
| CC(=O)OCC(=O)[C@H]1CCC2C3CCC4=CC(=O)CC[C@]4(C)C3CC[C@@]21C (stereo not given in full) | 111 |
| O=C(O)c1cc(=O)c(O)c2c(O)c(O)c(O)cc2c1 | 104 |
| CC(=O)OC(C)(C)[C@@H]1Cc2cc3ccc(=O)oc3cc2O1 | 95.5 |
| O=C(O)c1cccnc1 | 120 |
| CC(C)C1CCC(C(=O)N[C@@H](Cc2ccccc2)C(=O)O)CC1 (stereo not given in full) | 118 |
| COc1ccc(-c2cc(=O)c3c(OC)c(OC)c(OC)c(OC)c3o2)cc1 | 121 |
| COC(=O)CCC(C)[C@H]1CCC2C3C(C[C@H](O)[C@@]21C)[C@@]1(C)CC[C@@H](O)C[C@H]1C[C@H]3O (stereo not given in full) | 105 |
| O=c1cc(-c2ccccc2)oc2c(O)c(O)ccc12 | 92.5 |
| CC(=O)OC[C@@]1(O)C[C@@]23CCC4c5ccoc5CC[C@]4(C)C2CC[C@@H]1C3 (stereo not given in full) | 119 |
| N=c1ccn2c(n1)O[C@@H]1C2O[C@H](CO)[C@H]1O (stereo not given in full) | 105 |
| CC(C)NCC(O)COc1ccc(CC(N)=O)cc1 (stereo not given) | 117 |
| CC(=O)CC(=O)CCC(=O)O | 102 |
| CC(C)=CC1C(CO)C1(C)C (stereo not given) | 86.3 |
| COc1ccc(C(C)=O)c(O)c1 | 83.8 |
| CC1(C)CC[C@]2(C)CC[C@]3(C)C(=CCC4[C@@]5(C)CC[C@H](O)C(C)(C)C5CC[C@]43C)C2C1 (stereo not given in full) | 121 |
| CC(C)Cc1ccc(C(C)C(=O)O)cc1 (stereo not given) | 90.9 |
| Nc1nc(=S)c2[nH]cnc2[nH]1 | 121 |
| C[C@@H]1CC[C@@]23CCC4(C)[C@@](C=CC5[C@@]6(C)CC[C@H](O)C(C)(C)C6CC[C@]54C)(OC2=O)C3[C@H]1C (stereo not given in full) | 99.4 |
| CCCC(=O)O[C@]1(C(=O)CO)CCC2[C@@H]3CCC4=CC(=O)CC[C@]4(C)C3[C@@H](O)C[C@@]21C (stereo not given in full) | 79 |
| C=CCCCCCCCCCCCc1ccco1 | 99.3 |

| SMILES | activity remaining [%] |
| --- | --- |
| COc1ccc(-c2oc3ccccc3c(=O)c2O)cc1OC | 109 |
| O=C(O)c1cc(=O)c2cccc(O)c2[nH]1 | 97.3 |
| NC(Cc1ccc(F)cc1)C(=O)O (stereo not given) | 124 |
| COc1ccc2c(c1)O[C@H]1c3ccc(OC)cc3OC[C@@H]21 | 122 |
| O=C1C=CC(=C(c2ccc(O)cc2)c2ccc(O)cc2)C=C1 | 105 |
| O=C(O)CCCc1ccccc1 | 111 |
| CCN(CC)C(C)CN1c2ccccc2Sc2ccccc21 (stereo not given) | 109 |
| CC(C)c1c(O)ccc2c1CCC1[C@@](C)(CO)CCC[C@]21C (stereo not given in full) | 101 |
| CC(=O)c1ccc[nH]1 | 98.2 |
| NCC[C@@H](O)C(=O)N[C@@H]1C[C@H](N)[C@@H](O[C@H]2O[C@H](CN)[C@@H](O)[C@H](O)[C@H]2O)[C@H](O)[C@H]1O[C@H]1O[C@H](CO)[C@@H](O)[C@H](N)C1O (stereo not given in full) | 113 |
| COc1ccc2c(c1OC)C(=O)O[C@H]2[C@H]1c2c(cc3c(c2OC)OCO3)CCN1C | 116 |
| COc1ccc(C(=O)/C=C/c2ccccc2)cc1 | 106 |
| CC(C)c1nc(N(C)S(C)(=O)=O)nc(-c2ccc(F)cc2)c1/C=C/[C@@H](O)C[C@@H](O)CC(=O)O | 124 |
| NS(=O)(=O)c1cc2c(cc1C(F)(F)F)NCNS2(=O)=O | 107 |
| CCC[C@@H]1C[C@@H](C(=O)N[C@@H](C2O[C@H](SC)[C@H](O)[C@@H](O)[C@H]2O)[C@H](C)Cl)N(C)C1 (stereo not given in full) | 77.4 |
| COc1ccc(-c2coc3cc(OC(C)=O)cc(OC(C)=O)c3c2=O)cc1 | 92.5 |
| C#CCCCCCCCCCCCC(O)CC(O)CO (stereo not given) | 98.4 |
| Cc1coc2c1C(=O)C(=O)c1c-2ccc2c1CCCC2(C)C | 103 |
| CCN(CC)CCOc1ccc2c(c1)C(=O)c1cc(OCCN(CC)CC)ccc1-2 | 118 |
| O=C(NCO)c1cccnc1 | 113 |
